The record followed here is PubChem BioAssay AID1117319 (Southern Research Institute, 2015).

Molecules are shown by their SMILES. Among all 260,000 compounds or so, about 1,500 (0.58%) were called active. Not shown: some 5% with an inconclusive outcome. Only a sample is shown. Potency and affinity values are given separately. A number with no mark means an inactive call.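 How the source made its calls: active means inhibition above a set limit at one or more doses, reproduced on every date tested; inconclusive means results disagree between test dates, or hit never tested in dose response; inactive means the rest.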

The assay concerns the target Virion infectivity factor (Human immunodeficiency virus type 1 group M subtype B (isolate BH10)) + Virion infectivity factor (Human immunodeficiency virus type 1 group M subtype B (isolate BRU/LAI)) + Virion infectivity factor (Human immunodeficiency virus type 1 group M subtype B (isolate PCV12)) + Virion infectivity factor (Human immunodeficiency virus type 1 group M subtype B (isolate HXB2)) + DNA dC->dU-editing enzyme APOBEC-3G (Homo sapiens) (UniProt P69720+P69721+P69722+P69723+Q9HC16). In words: HIV-1 Vif–A3G interaction blockers – biochemical, TR-FRET, GST-Vif 1-94, biotin-A3G peptide, dose response retest, primary screen (AID 1117319).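 Further: Vif residues 1-94 fused to GST binding biotinylated APOBEC3G peptide 110-148; 0% = full assay without inhibitor and 100% = GST in place of GST-Vif.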 Conditions: TR-FRET GST-Vif / biotin-A3G peptide binding; stronger effect = higher value. (In general: Time-resolved FRET reads energy transfer from a long-lived donor to a nearby acceptor.)
For the compound `COc1ccc(OC)c(NC(=O)CNC(=O)Cn2c(C)cc3ccccc3c2=O)c1`, the inhibition (usually the relative decrease from the control value, in per cent) is 7.41%.
The figure for `O=C(c1ccco1)N1CCN(C(=O)C2Cc3ccccc3CN2S(=O)(=O)c2ccc(F)cc2)CC1` (stereo unspecified) is -4.72%; for `CN(Cc1cccc2cnccc12)C(=O)c1cc(COc2ccc(F)cc2F)on1` it is -7.76%.
Turning to `COc1cccc(CN2CCN(Cc3cccc4c3OCO4)CC2CCO)c1` (stereo unspecified), the inhibition is -2.33%.
`CCOC(=O)C(C(=O)NCc1ccc(F)cc1)c1ncc(C(F)(F)F)cc1Cl` (stereo unspecified): the inhibition is 5.68%.
With `Nc1ncnc(Nc2cc(C(F)(F)F)cc(C(F)(F)F)c2)n1`, the inhibition was 11%.
Take `COc1ccc(C(=O)N/C(=C/c2cccnc2)C(=O)N2CCCCCC2)cc1OC`: the inhibition was 2.36%.
As to `COc1ccccc1C(=O)N/C(=C\c1ccc(Br)cc1)C(=O)NCCC(=O)O`, the inhibition is -1.86%.
For the compound `Cc1oc(/N=C/c2ccc(O)cc2O)c(C#N)c1C`, the inhibition is -3.01%.
Regarding `Cc1oc(/N=C/c2ccccc2O)c(C#N)c1C`, the inhibition was 6.98%.
In the case of `Clc1cccc(C2=NOC(c3nnc(-c4ccccc4)o3)C2)c1` (stereo unspecified) it was -9.96%; in that of `Cc1cc(C)c(OCCNC(=O)c2ccccc2Sc2ccccc2C#N)c(C)c1`, -2.47%; in that of `CC(=O)Oc1ccc(N2C(=O)C3C4C=CC(O4)C3C2=O)cc1` (stereo unspecified), -0.5%.
Regarding `CCCN(C(=O)c1ccc2c(SCC(=O)O)c3c(nc2c1)CCC3)c1cccc(C)c1`, the inhibition was 18.7%.
As for `O=C(O)CSc1c2c(nc3cc(C(=O)N4CCCC4)ccc13)CCCC2`, the inhibition is 4.71%.
Regarding `CCC(C)NC(=O)c1ccc2c(SCC(=O)O)c3c(nc2c1)CCCC3` (stereo unspecified), the inhibition is 7.55%.
As to `CCOC(=O)C1CCN(C(=O)c2ccc3c(SCC(=O)O)c4c(nc3c2)CCCC4)CC1`, the inhibition was -8.86%.
For `COc1cccc(/C=C2\SC(=S)N(CC(=O)N(C)C3CCS(=O)(=O)C3)C2=O)c1` (stereo unspecified), the inhibition was 3.59%.
In the case of `Cc1c(Cl)cccc1Nc1nc(N)nc(CSC(=S)N2CCOCC2)n1`, the inhibition is 0.88%.
Turning to `NS(=O)(=O)c1ccc(CCNS(=O)(=O)c2ccccc2)cc1`, the inhibition is 22.8%.
On to `O=C(CSc1ccc2nnc(-c3ccncc3)n2n1)Nc1nccs1`, for which the inhibition is -1.26%.
With `O=S(=O)(NCCN1CCCC1)c1ccc(C(F)(F)F)cc1`, the inhibition is 1.25%.
For the compound `N#Cc1c(-c2cccc(Br)c2)cc(-c2ccco2)[nH]c1=O`, the inhibition was 15.1%.
As for `N#Cc1c(-c2ccccc2)cc(-c2ccccc2)[nH]c1=O`, the inhibition is -8.66%.
`Cc1cc(-c2ccccc2)[nH]c(=O)c1C#N`: the inhibition is -1.26%.
As to `COc1ccc(-c2cc(C(F)(F)F)c(C#N)c(=O)[nH]2)cc1`, the inhibition is -2.26%.
